These sequences were tested on VDR:RXRa (NR concentration 270 nM, RXRa partner concentration 90 nM) (assay: PBM binding z-score (relative to random genomic background probes); higher = stronger binding; sequences stand for … in GC…GCGATTGACAGCGTAGAATGAAGG).
Procedure: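 Protein-binding microarray (Agilent 4x180K custom design, double-stranded 60-nt probes: 5' GC cap, 34-nt variable region, 24-nt constant primer region; full probe sequence given). Purified or IVT nuclear receptor:RXRα heterodimers (3:1 NR:RXRα, mostly 270:90 nM) or homodimers were incubated for 1 h in PBS with 2% milk and no ligand, then detected with Alexa488 antibodies. Fluorescence from o1-orientation probes (~5 replicates averaged) was converted to z-scores against 500 random hg19 background probes. Variable regions are seed direct-repeat (DR0–DR5) sites, all their single-nucleotide variants and half-site ablations.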
With ATCTCTAGGTAACCAGGTTCAGTGAATGCCGAAC the PBM binding z-score was 4.05.
Sequence TCTCGGAGGACACGAAAGGTCACAGCTCGACATC has a PBM binding z-score of 4.91.
In the case of AGTCAAAGTTCACTATGTAACGTAAGATTCAGCT, the PBM binding z-score is reported as 3.89.
Work on TCCGCTAGGTCAGTTGGTCAGCTAACGAGCTGCC yielded a PBM binding z-score of 0.232.
With CTACCTAGGTGAACAAGGTCGTTGATTACTATTC the PBM binding z-score was 5.37.
In the case of CCAGACAGGTGAAAGGTATCTCAGTCTGGTACGC, the PBM binding z-score is reported as 0.0976.
Sequence ACTAGCAGGCCAAGTTTGGGTCACGCAAACAAAG has a PBM binding z-score of 1.36.
In the case of CCTAGTCGGTCAGGAGGTCACACACCGGATATGA, the PBM binding z-score is reported as 3.97.
CGTCCAAGCTCAGAGAGGTCAGTGAATGCCGAGT was tested, and the PBM binding z-score was 2.2.
With CGTCCAAGGTCAAGGTCGGTGAAAGAGACTCGAA the PBM binding z-score was 4.2.
Work on ATCTCTAGGTAAAAGTTCGGTGAATCCCGAGGAT yielded a PBM binding z-score of 0.449.
In the case of TCATATAGGTAAAGGTGAAGGTCGAACGATATGA, the PBM binding z-score is reported as 1.63.
For CCAGACAGGTGACAAGGTAACTCAGCCTCGATTA, the PBM binding z-score was 0.0377.
ACTAGCAGGCCGAGTTTGGGTCACTCAAACAAAG showed a PBM binding z-score of 0.459.
Sequence TTACCAAGTTGAAAGGTCGTTGATGCACGCCTTG has a PBM binding z-score of 2.65.
CCGACTGGGGCAAGGTTACCAAAACGCACAGCCA gave a PBM binding z-score of 0.129.
CCTCGGAGGACAACAGGAGGTCAGGGCTGCCAGA showed a PBM binding z-score of 1.62.
TCTCGGAGGACACGACAGGTCAGAGCTCGACATC showed a PBM binding z-score of 0.875.
In the case of CGTCAAAGTACAAGGTAACGTAACAGAAAGCAGC, the PBM binding z-score is reported as 0.215.
Sequence CGTCCAAGGTCAATGCTAGGGCAGTGAAAGCATT has a PBM binding z-score of 3.92.
For TATGCTAGGTCAACGATGGTCAGCTAATCTGCTA, the PBM binding z-score was 1.79.
For CCGACTTGGGCATAAGGTTACCATAAGCCAGCCC, the PBM binding z-score was -0.311.
With TCTCGGAGGACACGAAAGGTCAGAGCACGACATC the PBM binding z-score was 3.41.
Sequence GCTGCTAGGGCAGGTTGGTCAGCTAACGGGTACG has a PBM binding z-score of -0.775.
ATCGAAAGGTAGACGAGGTGAGTATACACCGTTT showed a PBM binding z-score of 0.452.
For TCTCGGAGGACCCGAAGGTCAGAGCTTTCCAGAG, the PBM binding z-score was 0.636.
With TGAATGAGGTTATAAGATTAGGGAACGTTGCAAA the PBM binding z-score was 1.12.
Sequence TCTAGTTGATCAAAGGTCACACACTCGAAATGCG has a PBM binding z-score of 5.05.
Sequence TGAGTGAGGTTAAAGATCAGGGAACGTGGCGTCG has a PBM binding z-score of 1.66.
With CCAGACAGGTGAAAGGCAACTCAGTCTGGTACGC the PBM binding z-score was -0.108.
For ATCTCTAGGTAAAGATAGTTCAGTCAATGCAAAT, the PBM binding z-score was 0.723.
With CGTCCAAGGTCAATGATAGGTCAGTGAAAGCATT the PBM binding z-score was 5.02.
Work on ACTATTAGTTGACTTAGGGCAACAGATACGACGC yielded a PBM binding z-score of 0.323.
With CCGACTGGGGCATAAGGTTACCGTAAGCCAGCCC the PBM binding z-score was 0.108.
AATACAGGGTCATCGTAGGCCATAGTACGCACAG gave a PBM binding z-score of 5.58.
CCTACTGGGCCATTCCGAGGTCATTGATCATATG showed a PBM binding z-score of 3.86.
In the case of CCTAGCAGGCCAGAGTCACTCAAGCATTTCGCTT, the PBM binding z-score is reported as -0.665.
Sequence TCATATAGGTAAATGCTAGATGAAAGTCCGATCT has a PBM binding z-score of 0.802.
In the case of ACAGACAGGTGAGTAAAGGTAACTCAGCTGGACG, the PBM binding z-score is reported as -0.139.
TCTCGTAGGACACGAAGGTCAGAGCTTTCCAGAG showed a PBM binding z-score of 1.71.

Reference: the supplement of paper PMC6555819
